According to PubChem BioAssay (EPA / NIEHS):
The source made the active and inactive calls. Rule for the calls: active = hit-call score of the fitted dose curve at least 0.9, where 1 is the maximum; inactive = score below 0.9.

What was measured:
[1] = ATG_CRE_CIS: Attagene CIS-FACTORIAL HepG2 Assay for human cAMP Responsive Element (CRE) binding protein 3 (AID 2282926); settings: HepG2 CRE cis-reporter, Attagene multiplexed mRNA; actives raise or lower the signal
In short: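 HepG2 cells transiently transfected with a multiplexed reporter library (CRE-driven unit among them) were dosed for 24 h. Reporter mRNA was quantified by RT-PCR, fluorescent labelling, HpaI digestion and capillary electrophoresis, with bidirectional fitting against DMSO baseline.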

[2] = biological target: CCAAT/enhancer-binding protein beta (Homo sapiens) (UniProt P17676); test: ATG_C_EBP_CIS: Attagene CIS-FACTORIAL HepG2 Assay for human CCAAT/Enhancer Binding Protein (C/EBP) beta (AID 2282927); settings: HepG2 Attagene cis-factorial transcription factor reporter; actives raise or lower the signal
Chain of CCAAT/enhancer-binding protein beta (Homo sapiens) (P17676 whole entry, looked up): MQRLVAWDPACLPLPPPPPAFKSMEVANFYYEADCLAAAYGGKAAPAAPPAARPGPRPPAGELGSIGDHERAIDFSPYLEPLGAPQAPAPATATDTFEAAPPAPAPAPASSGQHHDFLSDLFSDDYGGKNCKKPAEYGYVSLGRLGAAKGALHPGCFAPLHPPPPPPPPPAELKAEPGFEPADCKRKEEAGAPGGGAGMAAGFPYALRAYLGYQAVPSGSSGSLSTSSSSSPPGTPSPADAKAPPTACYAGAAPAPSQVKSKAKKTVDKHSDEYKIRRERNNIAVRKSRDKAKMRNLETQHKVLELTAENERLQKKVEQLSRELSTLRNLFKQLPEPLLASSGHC
In short: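 Endogenous transcription factor activity in human liver HepG2 cells is inferred from induction of a CEBPB-linked reporter mRNA. Exposure lasts 24 h; activity is fitted in both directions relative to DMSO.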

[3] = ATG_CMV_CIS: Attagene CIS-FACTORIAL HepG2 Assay for human CMV (Internal Marker) (AID 2282928); settings: HepG2 CMV promoter reporter, transcription factor profiling; actives raise or lower the signal;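 note: endpoint acts as a background internal control marker rather than a target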
In short: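 CMV internal-marker background readout in transiently transfected HepG2 cells bearing cis-regulated reporter units. Reporter mRNA is measured 24 h after dosing by RT-PCR and capillary electrophoresis, with bidirectional fitting against DMSO.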

[4] = biological target: Aryl hydrocarbon receptor (Homo sapiens) (UniProt P35869); test: ATG_Ahr_CIS: Attagene CIS-FACTORIAL HepG2 Assay for human Aryl Hydrocarbon Receptor (Ahr) (AID 2282930); settings: HepG2 AhR cis-factorial reporter transcription; actives raise or lower the signal
Chain of Aryl hydrocarbon receptor (Homo sapiens) (P35869 whole entry, looked up): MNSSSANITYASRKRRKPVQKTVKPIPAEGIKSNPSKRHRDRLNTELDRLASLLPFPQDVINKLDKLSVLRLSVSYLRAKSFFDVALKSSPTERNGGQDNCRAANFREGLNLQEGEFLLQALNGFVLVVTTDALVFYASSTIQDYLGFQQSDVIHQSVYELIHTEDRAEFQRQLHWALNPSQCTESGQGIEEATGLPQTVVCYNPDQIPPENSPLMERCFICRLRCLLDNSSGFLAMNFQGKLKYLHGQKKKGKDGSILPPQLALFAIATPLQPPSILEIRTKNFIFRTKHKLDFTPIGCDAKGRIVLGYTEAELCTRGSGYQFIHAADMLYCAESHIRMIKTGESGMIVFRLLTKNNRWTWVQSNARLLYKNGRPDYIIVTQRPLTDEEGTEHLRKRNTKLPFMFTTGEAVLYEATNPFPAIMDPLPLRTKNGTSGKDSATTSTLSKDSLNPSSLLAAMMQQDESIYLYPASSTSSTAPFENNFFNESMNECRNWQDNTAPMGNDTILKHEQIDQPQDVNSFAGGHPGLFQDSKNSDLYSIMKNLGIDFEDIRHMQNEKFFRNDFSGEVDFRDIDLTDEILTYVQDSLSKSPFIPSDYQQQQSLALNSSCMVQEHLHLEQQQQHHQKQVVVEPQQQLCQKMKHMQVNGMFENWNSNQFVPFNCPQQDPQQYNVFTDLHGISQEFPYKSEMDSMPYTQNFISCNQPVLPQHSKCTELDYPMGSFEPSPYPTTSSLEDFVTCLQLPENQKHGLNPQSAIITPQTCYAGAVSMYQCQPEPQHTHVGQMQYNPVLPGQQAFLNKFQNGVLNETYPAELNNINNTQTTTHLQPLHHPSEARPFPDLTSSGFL
In short: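 Transient MRTU transfection of HepG2 → 24 h compound exposure → total RNA, oligo(dT) RT → PCR, 6-FAM extension, HpaI cut → CE fluorescence. DMSO = baseline; bidirectional curve fit.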

[5] = ATG_AP_1_CIS: Attagene CIS-FACTORIAL HepG2 Assay for human Activator Protein 1 (AP-1) (AID 2282931); settings: HepG2 Attagene cis-factorial AP-1 reporter mRNA; actives raise or lower the signal
In short: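 Multiplexed HepG2 reporter assay, 24 h dosing. mRNA induction detected by RT-PCR plus capillary electrophoresis. Activity fitted in both directions against DMSO.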

[6] = ATG_AP_2_CIS: Attagene CIS-FACTORIAL HepG2 Assay for human Activator Protein 2 (AP-2) (AID 2282932); settings: HepG2 AP-2 cis-reporter, Attagene transcription factor profiling; actives raise or lower the signal
In short: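 Step one: transient transfection of HepG2 with reporter transcription units. Step two: 24 h chemical exposure. Step three: RNA extraction, RT-PCR, labelled fragment analysis by capillary electrophoresis; DMSO serves as baseline.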

[7] = ATG_BRE_CIS: Attagene CIS-FACTORIAL HepG2 Assay for human Bone Morphogenetic Protein (BMP) Response Element (BRE) (AID 2282933); settings: HepG2 BMP response element reporter, Attagene transcription factor profiling; actives raise or lower the signal
In short: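 Gain- or loss-of-signal was derived by bidirectional fitting against DMSO controls. The signal came from reporter mRNA, measured by RT-PCR and capillary electrophoresis, in HepG2 cells transiently carrying multiple reporter units and dosed for 24 h.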

[8] = biological target: Retinoic acid receptor alpha (Homo sapiens) (UniProt P10276); test: ATG_DR5_RAR_CIS: Attagene CIS-FACTORIAL HepG2 Assay for human Retinoic Acid Receptor Alpha (RARE), DR5 submotif (AID 2282934); settings: HepG2 Attagene cis-factorial RARE DR5 reporter, mRNA; actives raise or lower the signal;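 for AC50: reporter responds to endogenous RAR alpha beta and gamma in HepG2 not RARA alone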
Chain of Retinoic acid receptor alpha (Homo sapiens) (P10276 whole entry, looked up): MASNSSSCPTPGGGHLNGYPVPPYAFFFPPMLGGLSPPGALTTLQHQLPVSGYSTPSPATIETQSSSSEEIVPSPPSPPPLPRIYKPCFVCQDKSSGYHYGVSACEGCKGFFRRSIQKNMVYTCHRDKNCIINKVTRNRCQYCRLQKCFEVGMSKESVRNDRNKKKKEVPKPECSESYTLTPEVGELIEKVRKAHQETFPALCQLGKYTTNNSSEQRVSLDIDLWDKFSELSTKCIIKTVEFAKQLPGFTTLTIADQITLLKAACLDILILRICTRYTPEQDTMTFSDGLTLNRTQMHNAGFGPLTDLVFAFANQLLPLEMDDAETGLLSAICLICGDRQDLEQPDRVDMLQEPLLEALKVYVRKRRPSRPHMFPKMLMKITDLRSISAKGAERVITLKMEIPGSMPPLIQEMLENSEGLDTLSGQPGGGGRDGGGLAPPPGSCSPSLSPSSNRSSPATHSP
In short: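 Transient MRTU transfection of HepG2; 24 h compound treatment; TriZol RNA, oligo(dT) RT, PCR, FAM labelling, capillary electrophoresis. Bidirectional fit vs DMSO. Endogenous TF activity at DR5 RARE.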

[9] = biological target: Transcription factor E2F1 (Homo sapiens) (UniProt Q01094); test: ATG_E2F_CIS: Attagene CIS-FACTORIAL HepG2 Assay for human E2F Transcription Factor 1 (AID 2282935); settings: HepG2 Attagene cis-reporter, E2F reporter RNA transcripts; actives raise or lower the signal
Chain of Transcription factor E2F1 (Homo sapiens) (Q01094 whole entry, looked up): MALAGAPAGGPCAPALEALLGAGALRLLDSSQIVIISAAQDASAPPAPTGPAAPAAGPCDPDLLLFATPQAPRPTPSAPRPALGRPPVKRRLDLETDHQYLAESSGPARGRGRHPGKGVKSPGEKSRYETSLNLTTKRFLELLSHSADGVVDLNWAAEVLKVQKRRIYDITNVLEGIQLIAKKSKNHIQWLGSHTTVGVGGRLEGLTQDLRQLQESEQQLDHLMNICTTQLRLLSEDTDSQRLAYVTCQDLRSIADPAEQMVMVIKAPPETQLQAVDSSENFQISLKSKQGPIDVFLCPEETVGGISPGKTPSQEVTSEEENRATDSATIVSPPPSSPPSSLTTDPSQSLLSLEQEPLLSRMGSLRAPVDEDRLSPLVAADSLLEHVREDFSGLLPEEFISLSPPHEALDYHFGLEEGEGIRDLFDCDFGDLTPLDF
In short: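 Total RNA from 24 h-treated, reporter-transfected HepG2 cells undergoes DNase I treatment, oligo(dT) reverse transcription, PCR and 6-FAM primer extension before capillary electrophoresis.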

| Compound | outcome [1] | outcome [2] | outcome [3] | outcome [4] | outcome [5] | outcome [6] | outcome [7] | outcome [8] | outcome [9] | AC50 [5] | AC50 [3] | AC50 [8] | AC50 [4] | AC50 [7] |
| --- | --- | --- | --- | --- | --- | --- | --- | --- | --- | --- | --- | --- | --- | --- |
| O=C(C=Cc1ccccc1)OCc1ccccc1 | inactive | inactive | inactive | inactive | inactive | inactive | inactive | inactive | inactive |  |  |  |  |  |
| CC(C)COC(=O)C=Cc1ccccc1 | inactive | inactive | inactive | inactive |  | inactive | inactive | inactive | inactive | 139 µM (active) |  |  |  |  |
| Cc1cc(C)c(C(=O)O)c(C)c1 | inactive | inactive | inactive | inactive | inactive | inactive | inactive | inactive |  |  |  |  |  |  |
| CCCC(=O)OCc1ccccc1 | inactive | inactive | inactive | inactive | inactive | inactive | inactive | inactive | inactive |  |  |  |  |  |
| COc1ccc(C(Cl)=C(c2ccc(OC)cc2)c2ccc(OC)cc2)cc1 | inactive | inactive | inactive | inactive | inactive | inactive | inactive | inactive | inactive |  |  |  |  |  |
| CCC(C)(C)C1CCCCC1OC(C)=O (centres undefined) | inactive | inactive |  | inactive |  | inactive | inactive | inactive | inactive | 158 µM (active) | 155 µM (active) |  |  |  |
| CCOC(F)(F)C(F)(F)C(F)(F)C(F)(F)F | inactive | inactive | inactive | inactive | inactive | inactive | inactive | inactive | inactive |  |  |  |  |  |
| COC(=O)c1ccccc1OC | inactive | inactive | inactive | inactive | inactive | inactive |  | inactive | inactive |  |  |  |  |  |
| CC(C)(Oc1ccc(C2CC2(Cl)Cl)cc1)C(=O)O (centres undefined) | inactive | inactive | inactive | inactive | inactive | inactive | inactive | inactive | inactive |  |  |  |  |  |
| CC(=O)OCC(C)OC(C)=O (centres undefined) | inactive | inactive | inactive | inactive | inactive | inactive | inactive | inactive | inactive |  |  |  |  |  |
| C=COCCCC | inactive | inactive | inactive | inactive | inactive | inactive | inactive | inactive | inactive |  |  |  |  |  |
| N#[N+]c1ccc2c(S(=O)(=O)[O-])cccc2c1O | inactive | inactive | inactive | inactive | inactive | inactive | inactive | inactive | inactive |  |  |  |  |  |
| CCCCCCCC/C=C\CCCCCCCC(=O)O | inactive | inactive | inactive | inactive |  | inactive | inactive |  | inactive | 137 µM (active) |  | 85.9 µM (active) |  |  |
| c1ccc2c(c1)ccc1cc3c(ccc4ccccc43)cc12 | inactive | inactive | inactive |  | inactive | inactive |  | inactive | inactive |  |  |  | 0.0244 µM (active) |  |
| Nc1ccc2cc3ccccc3cc2c1 | inactive | inactive | inactive | inactive | inactive | inactive | inactive | inactive | inactive |  |  |  |  |  |
| O=C1c2ccccc2C(=O)C1c1nc2ccccc2c(Br)c1O | inactive | inactive | inactive |  | inactive |  |  | inactive | inactive |  |  |  | 0.388 µM (active) | 100 µM (active) |
| Cc1oncc1C(=O)Nc1ccc(C(F)(F)F)cc1 | inactive | inactive | inactive |  |  |  |  | inactive |  | 100 µM (active) |  |  | 8.59 µM (active) | 127 µM (active) |
| CCCCC/C=C\C/C=C\CCCCCCCC(=O)OC | inactive | inactive | inactive | inactive |  | inactive |  |  | inactive | 132 µM (active) |  | 71.2 µM (active) |  | 126 µM (active) |
| C=CC(C)(CCC=C(C)C)OC(=O)C(C)C (centres undefined) | inactive | inactive |  | inactive |  | inactive | inactive | inactive | inactive | 146 µM (active) | 141 µM (active) |  |  |  |
| O=C(Nc1ccccc1SSc1ccccc1NC(=O)c1ccccc1)c1ccccc1 | inactive | inactive | inactive |  |  | inactive | inactive | inactive | inactive | 62.4 µM (active) |  |  | 2.79 µM (active) |  |
